PubChem BioAssay AID1159580 (chemical genetic matrix, 2015)
Hit rate of the full screen: of about 5,500 compounds, about 2,000 (36%) were called active. Not shown: some 18% with an inconclusive outcome. No stated cut-off is given here; in the data, active means normalized growth mostly below about 0.91 (no sharp cut-off); inconclusive means no clear call, values can overlap the other calls; inactive means mostly above about 0.92. The list shows a part of the results.

Assay: chemical genetic growth profiling, strain panel (AID 1159580);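 further: tested at 20 µM; growth read once vehicle control cultures reached saturation at 30 °C; 1 = growth at the plate median or of vehicle wells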
Conditions: growth OD

Measured: normalized growth

O=C(O)/C=C/C(=O)Nc1ccc(-n2nc(C(F)(F)F)cc2C(F)(F)F)cc1
inactive: S. cerevisiae deletion strains, locus YAL013W, strain DEP1, stronger effect = lower value 0.987 | S. cerevisiae deletion strains, locus YBR229C, strain ROT2, stronger effect = lower value 1 | S. cerevisiae deletion strains, locus YCL061C, strain MRC1, stronger effect = lower value 1.01 | S. cerevisiae deletion strains, locus YDL101C, strain DUN1, stronger effect = lower value 0.97 | S. cerevisiae deletion strains, locus YDL134C, strain PPH21, stronger effect = lower value 1.02 | S. cerevisiae deletion strains, locus YDR150W, strain NUM1, stronger effect = lower value 0.992 | S. cerevisiae deletion strains, locus YEL061C, strain CIN8, stronger effect = lower value 1.03 | S. cerevisiae deletion strains, locus YGR078C, strain PAC10, stronger effect = lower value 1.01 | S. cerevisiae deletion strains, locus YHR030C, strain SLT2, stronger effect = lower value 1.11 | S. cerevisiae deletion strains, locus YHR087W, strain rtc3, stronger effect = lower value 0.995 | S. cerevisiae deletion strains, locus YJL187C, strain SWE1, stronger effect = lower value 1.01 | S. cerevisiae deletion strains, locus YJR043C, strain POL32, stronger effect = lower value 1 | S. cerevisiae deletion strains, locus YJR075W, strain HOC1, stronger effect = lower value 1.08 | S. cerevisiae deletion strains, locus YKL190W, strain CNB1, stronger effect = lower value 1.02 | S. cerevisiae deletion strains, locus YLR039C, strain RIC1, stronger effect = lower value 1.04 | S. cerevisiae deletion strains, locus YLR058C, strain SHM2 (second series), stronger effect = lower value 1.02 | S. cerevisiae deletion strains, locus YLR085C, strain ARP6, stronger effect = lower value 1.07 | S. cerevisiae deletion strains, locus YLR262C, strain YPT6, stronger effect = lower value 1.03 | S. cerevisiae deletion strains, locus YML094W, strain GIM5, stronger effect = lower value 1.02 | S. cerevisiae deletion strains, locus YMR219W, strain ESC1, stronger effect = lower value 1.01 | S. cerevisiae deletion strains, locus YMR263W, strain SAP30, stronger effect = lower value 1.02 | S. cerevisiae deletion strains, locus YMR307W, strain GAS1, stronger effect = lower value 1.14 | S. cerevisiae deletion strains, locus YNL128W, strain TEP1, stronger effect = lower value 1.02 | S. cerevisiae deletion strains, locus YNL153C, strain GIM3, stronger effect = lower value 0.989 | S. cerevisiae deletion strains, locus YNL298W, strain CLA4 (second series), stronger effect = lower value 1.05 | S. cerevisiae deletion strains, locus YNL322C, strain KRE1, stronger effect = lower value 1 | S. cerevisiae deletion strains, locus YNR030W, strain Alg12, stronger effect = lower value 1.02 | S. cerevisiae deletion strains, locus YOL006C, strain TOP1, stronger effect = lower value 1.09 | S. cerevisiae deletion strains, locus YPL055C, strain LGE1, stronger effect = lower value 1 | S. cerevisiae deletion strains, locus YPL241C, strain CIN2, stronger effect = lower value 1.01 | S. cerevisiae deletion strains, locus YPR135W, strain CTF4, stronger effect = lower value 1.06 | S. cerevisiae strains, strain wild type, stronger effect = lower value 1.02
